CASP6 VEID inh: human caspase-6 inhibitors, primary screen, biochemical, VEID-R110 fluorescence, single point, set 2 | P55212 | purified caspase-6, Z-VEID-R110 cleavage fluorescence | inhibition, % at 12.5 µM | 0.53% of 350,000 active;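 active means mean inhibition across replicates at least about 35%, with every replicate also reaching that limit, limit read from the data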
Target sequence (P55212 24-179 limits assumed): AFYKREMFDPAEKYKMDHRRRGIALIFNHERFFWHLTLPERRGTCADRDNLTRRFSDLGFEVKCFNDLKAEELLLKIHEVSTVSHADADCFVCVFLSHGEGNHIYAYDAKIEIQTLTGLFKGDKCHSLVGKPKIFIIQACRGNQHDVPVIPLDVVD
Target sequence (P55212 194-293 limits assumed): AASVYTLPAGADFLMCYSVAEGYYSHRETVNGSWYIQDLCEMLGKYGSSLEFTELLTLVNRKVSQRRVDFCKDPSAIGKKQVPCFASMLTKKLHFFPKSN
SIRT5 block: SIRT5 desuccinylase inhibitors, primary screen, biochemical, fluorescence imaging, single point, set 5; Purified SirT5, succinyl-peptide AMC, trypsin-coupled fluorescence; inhibition, % at 15 µM; 1.1% of 330,000 active; AID 652115, 2013; in the data active means inhibition above about 15%
ERAP1 inh: human ERAP1 aminopeptidase inhibitors, primary screen, biochemical, single point, plate reader; inhibition, % at 10.7 µM; 0.15% of 340,000 active; Endoplasmic reticulum aminopeptidase 1 (Homo sapiens), Q9NZ08; recombinant ERAP1, Leu-AMC fluorescence, 60 min;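 active means mean replicate inhibition of at least 30%, or all replicates individually reaching that 30% level; inactive means mean below 30% and not every replicate reaching it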
FGF22 binding: binders of human FGF22 protein, primary screen, FGF22 synaptogenesis inhibitor project, biophysical, thermal shift, single point; AID 651658, 2012; activity (Tm shift, normalised), % at 9.99 µM; recombinant FGF22 thermal shift, SYPRO orange fluorescence; percent of sucrose octasulfate shift, DMSO zero; 1.5% of 340,000 active;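 active means mean Tm shift, scaled 0 neutral to 100 positive control, at about 1.3% or above, every replicate too, limit read from the data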
Target sequence (Q9HCT0 whole entry, looked up): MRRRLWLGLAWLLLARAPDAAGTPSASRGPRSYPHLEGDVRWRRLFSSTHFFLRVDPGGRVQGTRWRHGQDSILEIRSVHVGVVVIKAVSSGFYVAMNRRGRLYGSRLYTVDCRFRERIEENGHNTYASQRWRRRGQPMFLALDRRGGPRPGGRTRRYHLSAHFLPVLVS
Hits are given with their value; i = inactive; nt = not tested or not shown. An excerpt weighted towards active compounds, which were near 3.1% of everything screened.

SMILES	CASP6 VEID inh	SIRT5 block	ERAP1 inh	FGF22 binding
CCOc1ccc(NC(=O)c2sc(NC(C)=O)c(C(=O)OC)c2C)cc1	i	i	i	43.0
CC(=O)Nc1ccc(NC(=O)Nc2cccc(Cl)c2)cc1	i	i	i	i
COc1ccc(C(=O)N2C[C@H]3[C@@H](c4ccccc42)[C@@H](CO)N3C(=O)NC(C)C)cc1	i	i	i	i
CCCNC(=O)N1C[C@@H]2[C@H](c3ccccc31)[C@H](CO)N2C(=O)c1ccncc1	i	i	i	i
CC(=O)c1cc(-c2ccccc2)n(CCC(=O)NC2CCCC2)c1C	i	i	i	44
COc1cc(N)c2ncccc2c1Cl	55.6	i	i	i
CCOCC(=O)Nc1ccccc1C(=O)N1CCOCC1	i	i	i	44
O=C(N/N=C/c1c[nH]c2ccccc12)c1ccc(Br)cc1	i	i	i	i
CN(C)S(=O)(=O)c1ccc(N=Cc2c(C(F)(F)F)[nH][nH]c2=O)cc1	i	i	i	44
CN(C)/C=C(\C=O)c1ncc(C(F)(F)F)cc1Cl	i	i	i	43
Cc1ccc(NC(=O)c2ccc([N+](=O)[O-])o2)cc1S(=O)(=O)N1CCOCC1	40.5	i	i	i
C[C@H](CO)N1C[C@H](C)[C@@H](CN(C)C(=O)Cc2cccnc2)Oc2ncc(/C=C/c3ccccc3)cc2C1=O	i	i	i	i
COc1cccc(C(=O)CN2CCN(S(=O)(=O)c3cccc([N+](=O)[O-])c3)CC2)c1	i	i	i	43
CCC(=O)N1CCCCN2[C@H](CO)[C@H](c3ccc(-c4cccc(C#N)c4)cc3)[C@@H]2C1	i	21	i	i
COc1ccc(CN2C(=O)C3C4C=CC(C4)C3C2=O)cc1 (stereo not given)	i	i	i	i
CCCOP(=O)(OCCC)c1nc(-c2ccccc2)oc1NCc1ccccc1	i	i	i	43
COC(=O)C[C@@H]1C[C@H]2c3cc(NC(=O)Nc4ccccc4)ccc3O[C@H]2[C@@H](CO)O1	i	i	i	i
O=c1[nH]c(=S)[nH]c2sccc12	i	i	49.5	i
CO[C@@H]1CN(C)C(=O)c2cc(NC(C)=O)ccc2OC[C@H](C)N(C(=O)c2ccccn2)C[C@H]1C	i	i	i	i
CCC(=O)N1CC[C@@H]2[C@H](CO)Nc3ccc(C#Cc4cccnc4)cc3[C@@H]21	i	i	i	nt
Nn1c(SCC(=O)Nc2nccs2)nnc1C1CC1	i	i	i	2.3
CC(C)c1ccc(-n2c(-c3ccccc3)c[n+]3c2CCc2ccccc2-3)cc1	i	i	nt	i
CN1C(=O)c2cc(NC(=O)C3CCOCC3)ccc2OC[C@H]2O[C@H](CC(=O)NC3CCCC3)CC[C@H]21	i	i	i	i
CC(OC(=O)c1ccccc1C(=O)N(C)c1ccccc1)C(=O)Nc1ccc(C(N)=O)cc1 (stereo not given)	i	i	i	i
COc1ccc(NC(=O)c2ccc(C(=O)Nc3ccc(OC)cc3OC)cc2)c(OC)c1	i	i	i	i
SMILES	CASP6 VEID inh	SIRT5 block	ERAP1 inh	FGF22 binding
C[C@H]1CN([C@@H](C)CO)S(=O)(=O)c2ccc(C#CC(C)(C)O)cc2O[C@@H]1CN(C)C(=O)CC1CC1	i	i	i	i
COc1ccc(/C=C/C(=O)c2ccc(O)cc2)cc1	i	nt	i	1.5
O=C1N[C@@H](Cc2ccccc2)[C@@H](c2ccco2)O1	i	45	i	i
COc1ccc(S(=O)(=O)Nc2cccc3c2O[C@@H](CN(C)S(=O)(=O)c2cn(C)cn2)[C@H](C)CN([C@@H](C)CO)C3=O)cc1	i	i	i	i
CO[C@@H]1CN(C)C(=O)c2ccc(NC(=O)C3CC3)cc2OC[C@@H](C)N(C(=O)c2cccnc2)C[C@@H]1C	i	i	i	i
O=C(O)CC(NC(=O)C12CC3CC(CC(C3)C1)C2)c1cccc([N+](=O)[O-])c1 (stereo not given)	i	i	i	43.1
COc1ccc(-n2c(C)cc(C)c(C(C)=O)c2=S)cc1	i	27	i	i
Cc1nnc(NC(=O)c2ccc(S(=O)(=O)N3CCOCC3)cc2)s1	i	i	nt	i
Nc1nc(N)c(N=Nc2ccccc2)c(=O)[nH]1	i	i	i	i
O=C(Nc1ccc(Cl)c(Cl)c1)Nc1ccccc1NS(=O)(=O)c1cccs1	i	i	i	1.7
Cc1ccc(C2=NC(=O)/C(=C/c3cc(O)c(O)c(Br)c3)S2)cc1	78.9	i	i	43.4
C=CCN(C(=O)c1csnn1)C(C(=O)NCc1ccc(F)cc1)c1ccccc1F (stereo not given)	i	nt	i	42.9
Cc1cc(=O)c2ccccc2n1Cc1ccccc1	i	i	i	44.2
COc1ccc(NC(=O)COC(=O)c2ccc(S(=O)(=O)N3CCCCCC3)cc2)c(OC)c1	i	i	i	i
C[C@H]1CN([C@@H](C)CO)C(=O)c2cccc(NC(=O)C3CCCCC3)c2O[C@H]1CN(C)CC1CCCCC1	i	i	i	i
CC(C)C(=O)N1CCN(c2ccccc2NC(=O)c2cccc3ccccc23)CC1	60	i	i	i
O=C(O)c1ccccc1NS(=O)(=O)c1cccc(-n2sc3ccccc3c2=O)c1	i	i	99	nt
Cc1cccc(OC(C)C(=O)OCC(=O)N2CCN(c3ccccc3)CC2)c1 (stereo not given)	i	nt	i	44
O=C(Nc1cc(F)ccc1F)N[C@@H]1CC[C@H](CCn2cc(C3CCCCC3)nn2)O[C@@H]1CO	i	i	i	i
COCCCNC(=O)CNC(=O)c1nn(-c2ccc(OC)c(Cl)c2)c(=O)c2ccccc12	i	17	i	i
CCN1/C(=c2/s/c(=C3/C(=O)N(c4ccccc4)N=C3C)n(CC)c2=O)C=Cc2ccccc21	i	i	i	i
O=S(=O)(Nc1cccc2ccccc12)c1cccs1	i	i	i	i
C[C@H]1CN([C@@H](C)CO)C(=O)c2cc(C#CC3(O)CCCC3)cnc2O[C@H]1CN(C)C(=O)C1CCOCC1	i	i	i	i
COc1ccccc1S(=O)(=O)N[C@H]1CC[C@@H](CCn2cc(C3CCCC3)nn2)O[C@@H]1CO	i	i	i	nt
CCCC1=[N+](CC(C)=O)CCn2c(C)ccc21	nt	i	i	43.2

Screening data deposited in PubChem by Broad Institute.
